Screening data from PubChem BioAssay.
Pf Dd2 growth: inhibitors of Plasmodium falciparum Dd2 growth; AID 1347417; P. falciparum Dd2 growth, SYBR Green, 72 h; Potency, µM (highest dose often 28.9 µM), inactives show at the highest dose activity, negative = inhibition, hits mostly inhibitors; hit rate 4.3% among 120,000; active = well fitted inhibition curve with a large enough effect;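 note: plate controls were DMSO vehicle for no effect and reference drug for full effect; nearly all actives have a fitted effect of over 65% in size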
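Readout: SYBR Green fluorescence, 485 nm excitation, 535 nm emission, after ~16 h lysis at 37C. Before that, Dd2-infected red cells (2.5% hematocrit) grew 72 h with compound, 29 uM top final concentration.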
Starred values were filed as active, the others as inactive; i = inactive; [ ] = another dose, or the depositor's remark. This is one part of a sample in which hits are shown more often than they occur. Potency is the fitted concentration of half-maximal effect.

SMILES	Pf Dd2 growth
Cc1ccc(N2CCC(NC(=O)c3ccc(C#N)cc3)C2=O)cc1C (stereo not drawn)	i
O=C(c1cccc(F)c1)N1CCCC(c2noc(COc3ccccc3F)n2)C1 (stereo not drawn)	i
COCC(=O)N[C@H]1C[C@@H](CO)N(Cc2ccc(C#N)cc2)C1	i
Cc1ccc(-n2c(C)nc3c(cnn3-c3ccccc3)c2=O)cc1	14%
COc1ccc(-c2ccc3c(c2)C(=O)N2CC[C@H](NC(=O)COCC(=O)O)[C@H]2C(=O)N3)cc1	7%
CCC(=O)N1c2ccccc2CC1C(=O)NCCCN1CCN(c2ccc(OC)cc2)CC1 (stereo not drawn)	7%
CC(C)CN1C(=O)CCc2cc(NC(=O)C3CCC3)ccc21	-4%
CCSc1nnc(-c2ccccc2NC(=O)C(CC)n2cccn2)c(=O)[nH]1 (stereo not drawn)	16%
N#Cc1cccc(C(=O)N2C[C@@H](Oc3ccccc3)C[C@H]2C(=O)N2CCOCC2)c1	-9%
O=C1N(C2CCN(S(=O)(=O)c3cnc[nH]3)CC2)C(c2ccncc2)C12CCCCC2 (stereo not drawn)	-4%
Cc1ccc(CN2CCN(C(=O)c3ccc4c(c3)C(O)CCCCCN4C)CC2)cc1 (stereo not drawn)	13µM*
COc1ccc(CN2CCC(O)(c3csc(CN4CCN(C)CC4)n3)CC2)cc1	i
CCc1nc(-c2c3n(c(=O)n(CC(=O)Nc4ccccc4Cl)c2=O)CCCCC3)no1	-8%
CCc1cccc(NC(=O)CN2C(=O)NC(c3ccccc3Cl)C3=C2COC3=O)c1 (stereo not drawn)	-5%
Cc1ccc(NC(=O)CN2C(=O)C(C)(C)c3ccccc32)cc1	-12%
Nc1ncc(-c2ccc(-c3cc(NC4CCCC4)nc4[nH]ccc34)cc2)[nH]1	8.9µM*
CCOC(=O)c1cnc2ccc(C)cc2c1NCCc1ccc(OC)c(OC)c1	8.9µM*
COc1ccc(NC(=O)Cn2c(=O)n(-c3ccccc3)c(=O)c3c2cc(C)n3C)cc1OC	41%
O=C1c2[nH]nc(-c3ccccc3O)c2C(c2ccc(Cl)cc2)N1CCc1ccccc1 (stereo not drawn)	8.9µM*
COc1ccc(Cl)cc1C(=O)N1CCCC(n2cc(-c3noc(C)n3)nn2)C1 (stereo not drawn)	i
O=C(c1ccco1)N1CC(Oc2ccccc2-c2nc(-c3ccccc3)no2)C1	4µM*
CN1CCN(c2ncnc3sc4c(c23)CCN(Cc2ccco2)C4)CC1	11µM*
CCCc1cc(C(=O)N[C@H](c2ccccn2)C2CC(O)C2)cs1 (stereo partly drawn)	-1%
COCc1nc(C2CCN(C(=O)C3CCC3)C2)no1 (stereo not drawn)	-4%
CC(C)S(=O)(=O)N1CCC2(CC1)NCCc1c2[nH]c2ccccc12	-24%
SMILES	Pf Dd2 growth
O=C(COc1cccc(-c2nnc3n2CCCC3)c1)Nc1ccc(Cl)cc1F	-29%
N#Cc1cccc(CN2CCCC(c3nc(-c4cccnc4)no3)CCNC(=O)CC2)c1 (stereo not drawn)	5µM*
CCOC(=O)C1CCN(C(=O)C2CCN(C3=NS(=O)(=O)C(c4ccc(C)c(C)c4)=C3C)CC2)CC1	4µM*
O=C1CCN(C(=O)C2(c3ccccc3)CC2)CCCC(C(=O)NCc2ccccc2)CCN1 (stereo not drawn)	0.4µM*
Cc1ccc(C)c(NC(=O)CCc2nc(-c3ccc(C(C)(C)C)cc3)no2)c1	0%
COc1ccc(NC(=O)Cn2cc(C(=O)C3CC3)c3ccccc32)cc1	0%
CCNC(=O)[C@@H]1C[C@H](NC(=O)c2scnc2C)CN1Cc1nc(C)no1	0%
CN(C)c1ccc(CN2CCC3(Cc4ccccc4NC3=O)C2)cc1 (stereo not drawn)	10µM*
CC(=O)N1CCC(C(=O)NC2CCN(c3cc(-c4ccccc4)[nH]n3)CC2)CC1	23%
CN1C[C@H](NC(=O)C2CCOCC2)CCC[C@@H](C(=O)NC2CC2)CC1=O	-3%[44.1 µM]
CSCCC(=O)N1CCCC1C(=O)Nc1cccc(-n2cccn2)c1 (stereo not drawn)	-12%
Cc1[nH]cnc1CN1CCNc2cc(Nc3ccccc3)ncc2C1	8%[44.1 µM]
CSCC(=O)N1CCC(C2CCN(S(C)(=O)=O)CC2)C1 (stereo not drawn)	7%
CCS(=O)(=O)Nc1ccc(C(=O)N2Cc3nnc(C)n3C(C)C2)cc1 (stereo not drawn)	-2%
COc1ccccc1Cn1cnc2cccnc21	-13%[44.1 µM]
COCCn1cnc2ccc(OCc3ccc(C(F)(F)F)cc3)nc2c1=O	-2%[44.1 µM]
COc1ccc(-c2nc(C(C)C)nc3c2CCN(C(=O)c2ccc(F)cc2)CC3)cc1	11µM*
Cc1cc(C)cc(NC(=O)c2sc3nc(-c4ccccc4)cn3c2C)c1	7%
CCOc1ccccc1C(=O)N1CCC(Cc2nc(-c3ccc(OC)cc3)no2)CC1	-21%
COCc1noc([C@@H]2CN(C(=O)CCC(C)C)C[C@H]2CO)n1	2%
CCOc1ccc(CN2C(=O)c3ccccc3Sc3ccc(C(=O)OC)cc32)cc1	16%
CN(C)c1ccc(C(=O)N2CCCC(COc3ccccc3C(=O)N3CCCC3)C2)cc1 (stereo not drawn)	6.3µM*
COC(=O)CNC(=O)N1CCC(OC2CCN(Cc3ccccc3)CC2)CC1	146%
CC(C)c1ccc(NC(=O)c2ccc(F)c(S(=O)(=O)N3CCN(c4ccccc4F)CC3)c2)cc1	i
CC1=C(c2ccc(C)c(C)c2)S(=O)(=O)N=C1N1CCC(C(=O)N2CCC(C(N)=O)CC2)CC1	i
SMILES	Pf Dd2 growth
CCc1ccccc1NC(c1nnc(-c2cccc(F)c2)o1)c1ccc(F)cc1Cl (stereo not drawn)	13µM*
CC(C)NC(=O)C1CCC(=O)N1C1CCNCC1 (stereo not drawn)	12%
COc1ccc(CNC(=O)c2ccc3c(c2)N(Cc2ccccc2)C(=O)c2ccccc2S3=O)cc1 (stereo not drawn)	44%
COc1ccc(CC(=O)NCC(c2ccc(Cl)cc2)N2CCOCC2)cc1 (stereo not drawn)	49%[0.594 µM]
COc1ccccc1NC(=O)c1sc2nc(C)c(C(=O)Nc3ccc(C)cc3C)c(-c3ccc(C)o3)c2c1N	11µM*
COc1ccc(NC(=O)N2C[C@@H]3C[C@H](C2)c2ccc(NC(=O)C4CCCCC4)c(=O)n2C3)cc1	i
Cc1cccc(N2CCN(C(=O)c3cc4c(=O)n(C)c5ccccc5c4s3)CC2C)c1 (stereo not drawn)	5%
O=C(Cn1ccnc1)N1CCC(N2C(=O)C3(CCCC3)C2c2ccccc2)CC1 (stereo not drawn)	-7%
COc1cccc(CN2CCC(Oc3ccc(C(=O)NC4CCCC4)cc3Cl)CC2)c1	11µM*
CCC(CC)NC(=O)CCC1CCN(C(=O)c2ccccc2)CC1	-10%
COCC(=O)N1CCCN(c2cc(C3CC(O)C3)ncn2)CC1 (stereo not drawn)	-3%
Cn1ccnc1CN1CCNc2cc(Nc3ccccc3)ncc2C1	i
Cc1cnc(C2CC2)n1C1CCCN(C(=O)CC(C)C)C1 (stereo not drawn)	-7%
CN1C[C@@H](NC(=O)c2cccnc2)C[C@H]1c1nc(-c2ccncc2)no1	-28%[44.1 µM]
CCOC(=O)c1c(Nc2ccc(F)cc2)nnc(-c2ccccc2)c1-c1ccccc1	-29%
Cc1nc(CN2C(=O)OC3(CCN(C(=O)c4cccnc4)CC3)C2(C)c2ccccc2)cs1 (stereo not drawn)	-19%
